From PubChem BioAssay AID602229 (The Scripps Research Institute Molecular Screening Center, 2012) come the findings set out here.

In all, about 360,000 compounds went through this assay and about 1,300 (0.36%) were called active. Many of the other results were omitted from the sample, so actives are more common in it than they were. Unmarked numbers belong to inactive results.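 How the source made its calls: active means inhibition above the mean of all tested compounds plus 3 SD (cut at about 70% in these data); inactive means the rest.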

In the experiment the target is Photoreceptor-specific nuclear receptor (Homo sapiens) (UniProt Q9Y5X4). Put plainly: NR2E3 agonists in two-hybrid cells, primary screen, cell-based, luminescence, CHO-S, Gal4-NCOR/VP16-NR2E3 (AID 602229).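 Further: 0% = DMSO with NR2E3 transfected cells and 100% = cells lacking NR2E3 construct; higher means lower luciferase signal from less NR2E3 corepressor binding.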 As to conditions: luciferase, at 3.98 µM, active compounds read high.
Sequence of Photoreceptor-specific nuclear receptor (Homo sapiens) (Q9Y5X4 whole entry, looked up, the tested form may be a part): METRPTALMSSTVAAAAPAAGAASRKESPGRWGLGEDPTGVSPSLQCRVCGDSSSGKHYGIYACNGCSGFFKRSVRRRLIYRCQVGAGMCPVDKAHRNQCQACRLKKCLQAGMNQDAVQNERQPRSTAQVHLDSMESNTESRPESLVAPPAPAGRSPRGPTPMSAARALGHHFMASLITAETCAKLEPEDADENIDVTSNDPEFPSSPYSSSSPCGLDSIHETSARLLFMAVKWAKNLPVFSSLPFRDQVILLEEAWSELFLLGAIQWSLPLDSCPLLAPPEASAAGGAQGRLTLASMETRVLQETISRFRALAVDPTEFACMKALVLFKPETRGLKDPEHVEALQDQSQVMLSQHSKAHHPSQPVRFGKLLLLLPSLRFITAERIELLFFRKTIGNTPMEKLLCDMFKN
As a reminder, the inhibition is the change of the read-out against control, counted positive when it falls. `CCC(C)(O)C(=O)OC1C(=O)OC2CC3C(C)=CC(=O)C(O)C3(C)C3C4(O)OCC23C1C(C)C4O` (stereo not given): the inhibition is 99% (active).

As for `CC(=O)OC1C2(CC3N4C(=O)C5(CO)SSC4(CC31O)C(=O)N5C)OC(C)C(C)(C)C2=O` (stereo not given), the inhibition is 99.4% (active). The result for `Nc1ccc(Cc2ccc(N)c(Cl)c2)cc1Cl` reads -10.5%.

As for `CCC(=O)OC(Cc1ccccc1)(c1ccccc1)C(C)CN(C)C` (stereo not given), the inhibition is -18.8%. On to `COC(=O)C1=C(c2ccc(F)cc2OCc2ccccc2)C[C@@H]2CC[C@H]1N2C(=O)NCc1ccc(C(C)(C)C)cc1`, for which the inhibition was 8.82%. Take `COc1ccc(Br)cc1CNCCc1cccc(Cl)c1`: the inhibition was 24.3%. As to `CNC(=O)N(C)c1nnc(C(C)(C)C)s1`, the inhibition is -10.2%. The value for `COc1cccc(-c2nc3ccc(N4CCN(C)CC4)cc3[nH]2)c1` was -20.1%. `CN(C)P(=S)(Nc1ccccc1)C(Cl)(Cl)Cl` (stereo not given): the inhibition is 5.18%. Turning to `Cn1c(O)c(C(=Nc2ccc(F)cc2)c2ccccc2)c(=O)n(C)c1=O`, the inhibition was -24.4%.

Take `CCCCCCCCCCCCn1ccc(=N)cc1`: the inhibition is 94% (active).

With `CC(C)CN1Cc2cc(N3CCCCC3)ccc2-n2nncc2C1`, the inhibition was 3.03%. For the compound `COC(=O)N(c1ccc(OC)cc1)P1(=S)OCCC(C)O1` (stereo not given), the inhibition is -15.4%.

Take `CC(=NCC1CCCO1)c1c(O)n(-c2ccccc2)c(=O)[nH]c1=O` (stereo not given): the inhibition was 0.24%. As to `Cc1nn(-c2ccccc2)c(C)c1NC(=O)COC(=O)Cc1ccccc1`, the inhibition was 8.66%.
